High-throughput results from PubChem BioAssay.
Most compounds without a hit are left out; they make up all but 1.6% or so of the library.
KCNQ2 pot = potentiators of rat KCNQ2 potassium channel; O88943; AID 2239; B-score at 10 µM; CHO-K1 KCNQ2, FluxOR thallium flux fluorescence; active compounds read high; actives 0.54% (n = 310,000);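 active = fluorescence ratio B-score at least 3 SD of library B-scores, with initial fluorescence B-score within 3 of them, cut at about 5.3 in these data; same plate scores as AID 2156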;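 note: B-score of peak minus minimum over baseline fluorescence ratio after K+ and Tl+ stimulus; positive B-score means potentiation of KCNQ2 with more thallium influx and brighter signal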
Target sequence (O88943 whole entry, looked up): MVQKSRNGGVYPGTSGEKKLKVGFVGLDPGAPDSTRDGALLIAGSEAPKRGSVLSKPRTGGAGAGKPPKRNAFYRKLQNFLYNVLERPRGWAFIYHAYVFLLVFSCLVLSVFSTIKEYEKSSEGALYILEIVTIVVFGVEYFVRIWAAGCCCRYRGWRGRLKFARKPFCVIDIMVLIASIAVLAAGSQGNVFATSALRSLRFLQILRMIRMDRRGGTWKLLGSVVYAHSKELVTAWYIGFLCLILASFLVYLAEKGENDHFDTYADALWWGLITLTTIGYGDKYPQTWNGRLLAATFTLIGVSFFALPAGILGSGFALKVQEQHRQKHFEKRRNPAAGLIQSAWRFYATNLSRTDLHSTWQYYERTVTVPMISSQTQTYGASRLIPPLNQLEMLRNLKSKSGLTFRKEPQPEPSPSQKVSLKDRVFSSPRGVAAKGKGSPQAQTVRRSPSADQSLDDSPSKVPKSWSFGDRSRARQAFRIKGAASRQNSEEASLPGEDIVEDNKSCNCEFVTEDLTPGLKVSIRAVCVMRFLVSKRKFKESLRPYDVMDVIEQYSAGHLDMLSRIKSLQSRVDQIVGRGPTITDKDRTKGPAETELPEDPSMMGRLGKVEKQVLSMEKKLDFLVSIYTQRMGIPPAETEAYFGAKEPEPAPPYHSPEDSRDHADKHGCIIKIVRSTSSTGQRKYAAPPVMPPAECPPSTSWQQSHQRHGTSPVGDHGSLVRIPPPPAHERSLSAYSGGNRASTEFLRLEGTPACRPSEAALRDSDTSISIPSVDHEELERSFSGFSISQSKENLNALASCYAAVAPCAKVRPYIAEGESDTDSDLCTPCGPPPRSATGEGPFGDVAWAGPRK
KCNQ2 block = blocks the rat KCNQ2 potassium channel; O88943; CHO-K1 KCNQ2, FluxOR thallium flux, 20 min; active compounds read low; B-score at 10 µM; actives 1.1% (n = 310,000);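 active = fluorescence ratio B-score at most minus 3 library SDs, with starting brightness B-score within 2 library SDs, cut at about -5.5 in these data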
KCNQ2 inh conf = confirmation of rat KCNQ2 potassium channel inhibitors | shares compounds with KCNQ2 block | KCNQ2-expressing cells, thallium flux, inhibition; active compounds read low | activity change, negative = inhibition, % at 10 µM | actives 57% (n = 1,000);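 note: 0% = vehicle wells and values are ratio percent relative to vehicle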
KCNQ1 spec = selectivity of KCNQ2 inhibitors against human KCNQ1; KCNQ1-expressing cells, FluxOR thallium flux fluorescence; active compounds read low; activity change, negative = inhibition, % at 10 µM; AID 493026; shares compounds with KCNQ2 block; actives 15% (n = 1,000);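 active = activity change at least 3 SD of negative controls below their mean in both duplicate wells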;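 note: CHO cells stably transfected with KCNQ1 and depolarized by potassium stimulus; peak minus minimum fluorescence over baseline after thallium addition; 0% = vehicle negative control and -100% = blank without thallium stimulus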
CHO Tl ctr = counter-screen for KCNQ2 inhibitors: effect in parental CHO cells; actives 14% (n = 1,000); shares compounds with KCNQ2 block; activity change, % at 10 µM; thallium flux counter-screen; active compounds read low;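 note: 0% = vehicle negative controls with stimulus buffer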
KCNQ2 patch conf = blocks rat KCNQ2 current in automated patch clamp; actives 49% (n = 550); AID 588531; shares compounds with KCNQ2 block; calls only at 10 µM; KCNQ2-expressing cells
Active calls of the source: *. Unless noted, the rule behind the calls is not given here.

Screening N#C/C(=C\C=C\c1ccccc1)C(=O)Nc1ccccc1 returned KCNQ2 pot -7.41, KCNQ2 block -7.41*, KCNQ2 inh conf inactive, KCNQ1 spec inactive and CHO Tl ctr inactive.
`S=C(NC1CCCCCC1)NC1CCCC1` gave KCNQ2 pot 0.57 and KCNQ2 block inactive.
For Cn1cnnc1SCCC(=O)Nc1ccc(Cl)cc1 the results were KCNQ2 pot 0.87 and KCNQ2 block inactive.
Screening Cc1ccc(C(=O)N/C(=C\c2ccc(-c3ccc(Cl)cc3)o2)C(=O)NCCCN(C)C)cc1 returned KCNQ2 pot -7.19, KCNQ2 block -7.19*, KCNQ2 inh conf -17.5%*, KCNQ1 spec inactive and CHO Tl ctr inactive.
`CCOc1ccccc1NC(=S)NCc1ccccc1` gave KCNQ2 pot 1.17 and KCNQ2 block inactive.
`COc1ccc(NC(=O)CN(C)C(=O)/C=C/c2cn(-c3ccccc3)nc2-c2ccc(C)cc2)cc1` gave KCNQ2 block inactive.
Screening N=c1n(CCN2CCCC2)c2ccccc2n1CC(O)c1ccco1 (centres undefined) returned KCNQ2 pot 0.01 and KCNQ2 block inactive.
O=C(CCCOc1ccc(Cl)cc1Cl)N1CCCc2ccccc21 was read as KCNQ2 pot -14.4, KCNQ2 block -14.4*, KCNQ2 inh conf inactive, KCNQ1 spec inactive and CHO Tl ctr inactive.
For CN1C(C(=O)NCc2ccccc2)CC2Cn3c(nc4cc(Cl)c(Cl)cc43)C21 (centres undefined) the results were KCNQ2 pot 2.27 and KCNQ2 block inactive.
For O=C(COc1ccc(Cl)cc1)N(Cc1ccccc1)c1ccccn1 the results were KCNQ2 pot -9.06, KCNQ2 block -9.06*, KCNQ2 inh conf inactive, KCNQ1 spec inactive and CHO Tl ctr inactive.
For COC(=O)C1=C(C)N(Cc2ccccc2)C(=O)N[C@H]1c1ccccc1 the results were KCNQ2 block inactive.
Screening COc1cccc(C2C(C(=O)Nc3ccc(C)cc3C)=C(C)Nc3ncnn32)c1OC (centres undefined) returned KCNQ2 pot -11.7, KCNQ2 block -11.7*, KCNQ2 inh conf inactive, KCNQ1 spec inactive and CHO Tl ctr inactive.
Screening C/C(=N\Nc1ccc([N+](=O)[O-])cc1)c1ccc(N)cc1 returned KCNQ2 block inactive.
CCn1c(=O)c(C(=O)NCc2ccc(Cl)cc2)c(O)c2ccccc21 was read as KCNQ2 pot -7.56, KCNQ2 block -7.56*, KCNQ2 inh conf -25.0%*, KCNQ1 spec inactive, CHO Tl ctr inactive and KCNQ2 patch conf inactive.
`Cc1ccc(C(=O)N2CCN(c3ccc(N4CCOCC4)nn3)CC2)cc1` gave KCNQ2 block inactive.
`O=C(CCc1nnc(C2CCCCC2)o1)N1CCN(C2CCCCC2)CC1` gave KCNQ2 block inactive.
`Cc1ccc(N(C(C)C(=O)Nc2ccc(S(=O)(=O)N3CCOCC3)cc2)S(C)(=O)=O)cc1C` (centres undefined) gave KCNQ2 pot 0.37 and KCNQ2 block inactive.
For COc1ccc(NC(=O)Nc2ccccc2SC)cc1OC the results were KCNQ2 pot 1.03 and KCNQ2 block inactive.
For O=C(Oc1ccc2ccccc2c1Br)N1CCCCCC1 the results were KCNQ2 pot -6.66, KCNQ2 block -6.66*, KCNQ2 inh conf inactive, KCNQ1 spec inactive and CHO Tl ctr inactive.
For CC(C)(C)n1nnnc1C(c1cccs1)N1CCCC2(CCCCC2)C1 (centres undefined) the results were KCNQ2 pot -7.45, KCNQ2 block -7.45*, KCNQ2 inh conf -33.0%*, KCNQ1 spec -38.5%*, CHO Tl ctr -30.5%* and KCNQ2 patch conf inactive.
`CCCCN(C)C(=O)CCC(=O)Nc1ccc2nc(N3CCOCC3)cc(C)c2c1` gave KCNQ2 block inactive.
Screening Cc1ccc(S(=O)(=O)O/N=C2\CCCc3ccccc32)cc1 returned KCNQ2 pot 1.48 and KCNQ2 block inactive.
For CC(C)C[C@H](NC(=O)N1CCn2c1nc1ccccc12)C(=O)NCc1ccccc1 the results were KCNQ2 pot -6.68, KCNQ2 block -6.68*, KCNQ2 inh conf inactive, KCNQ1 spec inactive and CHO Tl ctr inactive.
COCCCNC(=O)CCC(=O)NNc1nc2ccccc2c2nc(-c3ccccc3)nn12 was read as KCNQ2 pot 0.76 and KCNQ2 block inactive.
Screening COc1cccc(OCC(O)CN(CCO)Cc2ccccc2)c1 (centres undefined) returned KCNQ2 block inactive.
Screening O=S(=O)(/N=C(\Sc1ccccc1)c1ccccc1)c1ccc(Cl)cc1 returned KCNQ2 pot -6.91, KCNQ2 block -6.91*, KCNQ2 inh conf inactive, KCNQ1 spec inactive and CHO Tl ctr inactive.
OC(CC#CCN1CCCC1)(c1ccccc1)c1ccccc1 was read as KCNQ2 block inactive.
For CCOC(=O)C1=C(C)NC(=O)NC1c1cn(-c2ccccc2)nc1-c1cccs1 (centres undefined) the results were KCNQ2 block inactive.
For CCN(CC)CC(=O)Nc1sc(C)cc1C(=O)c1ccc(C)cc1 the results were KCNQ2 pot -6.69, KCNQ2 block -6.69*, KCNQ2 inh conf -23.0%*, KCNQ1 spec inactive, CHO Tl ctr inactive and KCNQ2 patch conf inactive.
`O=C1CC(=O)N(CCNc2ncc(C(F)(F)F)cc2Cl)C(=O)N1` gave KCNQ2 pot 1.69 and KCNQ2 block inactive.
For CCOc1ccc2c(c1)-c1c(ssc1=S)C(C)(C)N2C(=O)c1ccco1 the results were KCNQ2 pot -8.84, KCNQ2 block -8.84*, KCNQ2 inh conf inactive, KCNQ1 spec inactive and CHO Tl ctr inactive.
Screening O=C(CN1CCCC1)N1c2ccccc2Sc2ccccc21 returned KCNQ2 pot 1.95 and KCNQ2 block inactive.
O=C(C1=C(O)C(=O)N(Cc2ccco2)C1c1cccc([N+](=O)[O-])c1)c1ccco1 (centres undefined) was read as KCNQ2 block inactive.
`CCN(Cc1ccccc1)C(c1ccncc1)c1nnnn1C(C)(C)C` (centres undefined) gave KCNQ2 block inactive.
CC(=O)N(CCC(c1ccco1)C(C)C)Cc1ccc(Cl)cc1 (centres undefined) was read as KCNQ2 block inactive.
Cc1ccc(C(=O)NNc2ncnc3c2cnn3C)cc1 was read as KCNQ2 block inactive.
For CC1CN(C(=O)c2cc(-c3ccc(Cl)s3)nc3ccccc23)CC(C)O1 (centres undefined) the results were KCNQ2 pot -8.53, KCNQ2 block -8.53*, KCNQ2 inh conf -33.0%*, KCNQ1 spec inactive, CHO Tl ctr inactive and KCNQ2 patch conf active.
Screening Cc1ccnc(NCc2cccc3ccccc23)c1 returned KCNQ2 pot -6.92, KCNQ2 block -6.92*, KCNQ2 inh conf -40.0%*, KCNQ1 spec -29.0%* and CHO Tl ctr -28.5%*.
`C[C@H](NC(=O)C1(c2ccccc2)CCN(C(=O)[C@H]2CSCN2C(=O)OC(C)(C)C)CC1)C(=O)O` gave KCNQ2 block inactive.
CC12CCC3C(CCC4N(CCO)CCC34C)C1CCC2O (centres undefined) was read as KCNQ2 block inactive.
